Reference: PubChem BioAssay AID368 (University of Pittsburgh Molecular Library Screening Center, 2006)
Among all 65,000 compounds or so, about 85 (0.1%) were called active. Shown is part of a subset that was picked to be rich in actives. Values without a mark were called inactive. No stated cut-off is given here; in the data, active means inhibition above about 50%; inactive means the rest.

Each compound was assayed against M-phase inducer phosphatase 2 (Homo sapiens) (UniProt P30305) (assay: inhibitors of Cdc25B phosphatase catalytic domain, primary screen, biochemical, OMFP fluorescence (AID 368)). Conditions: recombinant Cdc25B, OMFP fluorescence Ex485/Em525; active compounds read high;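 compounds tested at 10 µM final in the well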.
M-phase inducer phosphatase 2 (Homo sapiens), sequence (P30305 whole entry, looked up, the tested form may be a part): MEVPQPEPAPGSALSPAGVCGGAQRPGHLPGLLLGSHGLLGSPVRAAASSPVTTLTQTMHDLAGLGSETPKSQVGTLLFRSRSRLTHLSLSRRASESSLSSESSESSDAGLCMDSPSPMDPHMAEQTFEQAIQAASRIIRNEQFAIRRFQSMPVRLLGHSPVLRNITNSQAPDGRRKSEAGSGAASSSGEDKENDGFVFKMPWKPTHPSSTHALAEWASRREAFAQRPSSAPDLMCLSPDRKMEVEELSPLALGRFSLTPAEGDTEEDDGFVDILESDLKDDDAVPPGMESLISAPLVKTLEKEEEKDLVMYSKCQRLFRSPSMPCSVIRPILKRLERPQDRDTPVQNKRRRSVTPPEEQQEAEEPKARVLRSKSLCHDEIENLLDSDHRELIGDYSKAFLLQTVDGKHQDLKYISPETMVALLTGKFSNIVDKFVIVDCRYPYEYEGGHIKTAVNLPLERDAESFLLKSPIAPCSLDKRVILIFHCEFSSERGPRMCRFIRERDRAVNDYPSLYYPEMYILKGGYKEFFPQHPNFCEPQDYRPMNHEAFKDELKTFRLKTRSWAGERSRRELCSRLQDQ

SMILES	inhibition
Cc1noc(C)c1C(=O)NC(C)c1ccc2c(c1)OCO2 (centres undefined)	-2.76%
O=S(=O)(/C=C/c1ccccc1)NCCc1ccccn1	102% (active)
COc1ccc(-c2nc3n(c2Br)CCC3)cc1	2.84%
COc1cc(-c2noc(C3CCCN(S(=O)(=O)c4cccc(Cl)c4)C3)n2)cc(OC)c1OC (centres undefined)	3.35%
COCCNC(=O)CN(C(=O)CCC(=O)Nc1cc(C)on1)c1ccc(C)cc1C	11.4%
C=CCNC(=O)CSc1nc2sc(C)c(C)c2c(=O)[nH]1	-5.03%
CC1(N2CCOCC2)CC2(O)C(=[N+]1[O-])CCc1nonc12 (centres undefined)	-12.9%
COc1ccc(C(=O)NCc2cn3ccccc3n2)cc1	8.6%
CCOC(=O)c1c(C)nc(-c2ccccc2)nc1NC(=O)C(C)C	-5.5%
CS(=O)(=O)N(Cc1nc2sc3c(c2c(=O)[nH]1)CCCC3)C1CCCCC1	-20%
CCOC(=O)c1[nH]cnc1C(=O)NC1CCCCC1	-0.873%
COc1ccc(Cl)cc1NC(=O)c1oc(C)nc1C	-1.12%
Clc1ccccc1CSc1nnc(-c2ccco2)c(-c2ccco2)n1	-25.9%
CC(=O)c1c(C)c[nH]c1C	-2.46%
FC(F)(F)c1nnc2sc(-c3ccco3)nn12	6.19%
CC1CN(c2cc(=O)n(Cc3ccc(F)cc3)c(=O)[nH]2)CC(C)O1 (centres undefined)	-7.48%
CCn1c(SCC(=O)Nc2ccccc2F)nc2c(c1=O)SC(C)C2 (centres undefined)	-15.6%
Cc1nc2c(-c3ccccc3)c(C)[nH]n2c(=O)c1Cl	-4.09%
CCOc1ccccc1N(CC(=O)NC1CCCCC1)C(=O)CCCC(=O)Nc1ccccn1	-10.5%
C/C(=C(\C#N)C(=O)NCCCN1CCOCC1)N(C)C	-7.37%
Cc1ccc(S(=O)(=O)N2CCC(C(=O)OCC(=O)N3CC(=O)Nc4ccccc43)CC2)cc1	-6.66%
CCCOc1ccc(C2C(C(=O)c3ccc(C)o3)=C(O)C(=O)N2CCCn2ccnc2)cc1 (centres undefined)	-1.79%

SMILES	inhibition
COc1ccc(OC)c(C2N(c3ccccn3)C(=O)C3CCCN32)c1 (centres undefined)	6.93%
O=C(Nc1cccc(NC(=O)N2CCN(c3ccccc3)CC2)c1)N1CCN(c2ccccc2)CC1	76.4% (active)
O=C(O)CC(Cn1cnnn1)c1ccccc1 (centres undefined)	-6.9%
O=C(c1ccccc1)c1ccc2nc(N3CCCCC3)c3nncn3c2c1	-11.8%
O=C(Cc1ccccc1)n1nc(-c2ccccc2)nc1NCc1ccco1	-11.6%
CC(=O)OCc1cc2cc(C)ccc2[nH]c1=O	8.17%
COc1ccc(N2CC(C)Cn3c2nc2c3c(=O)n(Cc3ccccc3F)c(=O)n2C)c(OC)c1 (centres undefined)	2.66%
Cc1ccc(N)cc1-n1c(C)ccc1C	1.36%
N#Cc1ccc(COC(=O)Cn2nnc(-c3ccccc3)n2)cc1	-19.8%
O=S(=O)(Nc1ccc2nc(-c3ccco3)[nH]c2c1)c1ccccc1	-8.83%
CCOC(=O)N1CCN(CC(=O)n2c(C)c(C)c3ccccc32)CC1	-1.72%
Nc1ccc(SCCN2C(=O)c3ccccc3C2=O)cc1	3.47%
CCOC(=O)c1c(C)[nH]c(C(=O)NCc2ccccc2OC)c1C	0.611%
COc1ccc(-c2noc(-c3cccc(OC)c3OC)n2)cc1OC	-12.3%
CCOC(=O)Cn1c(N)c(C(=O)OC)sc1=S	-11%
CC(C)OC(=O)c1sc2nc3c(cc2c1N)C(=O)CCC3	15.7%
Fc1cc(F)c2nc(N3CCOCC3)sc2c1	0.504%
O=C(NC1CC2CCCC(C1)N2C(=O)N1CCCCC1)C1CCCCC1 (centres undefined)	0.205%
COc1cc(-c2nc(S(=O)(=O)c3ccc(Cl)cc3)c(N(C)C)o2)cc(OC)c1OC	-3.74%
Cc1ccc(NC(=O)CN2CCC3(O)CCCCC3C2c2ccc3c(c2)OCO3)c(C)c1 (centres undefined)	5.36%
CCOC(=O)N1CCN(C(=O)CSc2ccc(Cl)cc2)CC1	3.41%
O=C(Nc1nc2cc3c(cc2s1)OCCO3)c1cccc(S(=O)(=O)N2CCOCC2)c1	-3.84%

SMILES	inhibition
CC(C)c1ccc(N2CC(C(=O)Nc3nccs3)CC2=O)cc1 (centres undefined)	3.74%
O=C(CCCn1c(=O)oc2ccccc21)Nc1cccnc1	-11.7%
CCCOc1ccc(CN(CCO)CCO)cc1C(=O)OC	1.99%
COc1ccc(-n2nc3c(c2NC(=O)Cc2cccc(C)c2)CS(=O)C3)cc1 (centres undefined)	-6.02%
O=S(=O)(NCc1ccccn1)c1ccc(F)cc1	-7.59%
CCOC(=O)N1CCC(NC(=O)CN2C(=O)COc3ccc(C(C)(C)C)cc32)CC1	-4.53%
Cc1nn(Cc2ccc(Cl)c(Cl)c2)c(C)c1NC(=O)c1cc(C2CC2)on1	-9.41%
O=C(Nc1ccc(F)cc1)c1cccnc1N1CCOCC1	0.374%
CC(C)Oc1ccc(C(=O)Nc2cc(=O)n(C)c(=O)n2C)cc1	-9.38%
c1nnc2c3c4c(sc3ncn12)CCC4	0.998%
C[N+]1(CCNC(=O)/C=N/O)CCCCC1	15.7%
Cc1ccc(-c2csc3nnc(SCC(=O)NCc4ccco4)n23)cc1	-17.7%
COc1cccc(N(C(=O)c2ccn[nH]2)C2(C(=O)Nc3c(C)cccc3C)CCCCC2)c1	4.58%
CCc1c(C)nc2cc(-c3cccs3)[nH]n2c1=O	-13.1%
Cc1nc(Nc2ccc3c(c2)OCCO3)c2nnn(Cc3ccccc3Cl)c2n1	-17.1%
CCC1SC2=NCCN2C1(O)c1ccc(Cl)cc1 (centres undefined)	1.15%
Cc1nnc(SCC(=O)NCCOc2ccc(Cl)cc2)n1-c1ccccc1	-10.1%
O=C(O)[C@@H]1CCCN1c1ncnc2sc3c(c12)CCC3	1.46%
CCCN(CCC)C(=O)C1c2ccccc2Oc2ccccc21	-5.87%
O=C(Nc1ccc2c(c1)nc1n2CCCCC1)c1cc(S(=O)(=O)N2CCOCC2)ccc1Cl	7.55%
COc1cc2cc(CN(CCN3CCCC3)C(=O)Nc3ccccc3Cl)c(=O)[nH]c2cc1OC	-1.08%
CNC(=O)c1nnn(-c2ccccc2)c1C(=O)NC	0.211%

SMILES	inhibition
CC1CN(C2CCN(C(=O)COc3ccccc3)CC2)CC(C)O1 (centres undefined)	-13.1%
Cc1cc(NS(=O)(=O)c2ccccc2)no1	-0.238%
CCOC(=O)c1[nH]c2c(c1C)C(=O)CC(c1ccc(N(C)C)cc1)C2 (centres undefined)	-8.71%
CC1CCCC(N2CCN(C(=O)c3ccc(F)cc3)CC2)C1 (centres undefined)	-7.26%
COc1cccc(N(CC(=O)Nc2cccc(F)c2)S(C)(=O)=O)c1	-4.86%
CCn1ncc(C2=NOC(C(=O)N3CCN(c4ccccc4)CC3)C2)c1C (centres undefined)	-17.4%
COC(=O)c1ccc(NC(=O)CSc2nnc(CNc3ccc(OC)cc3)n2C)cc1	-15.2%
CC1(C)C(=O)Nc2ccccc2N1C(=O)COC(=O)Cn1cnc2ccccc2c1=O	-9.58%
O=C(O)C1CC=C(Cl)CC1C(=O)NCc1ccccc1 (centres undefined)	-4.83%
CCOc1ccc(C(=O)Nc2cc(OC)ccc2OC)cc1	-1.04%
CCOC(=O)c1cccc(NC(=O)C2CCCN(S(=O)(=O)c3cnc[nH]3)C2)c1 (centres undefined)	-1.24%
O=C1NC(Nc2nc3ccccc3s2)(C(F)(F)F)C(=O)N1C1CCCCC1 (centres undefined)	-0.883%
CCOc1cc(NC(=O)c2ccco2)c(OCC)cc1NC(=O)COc1ccccc1	2.37%
CCCCc1cc(=O)oc2cc(C)cc(OCc3nn[nH]n3)c12	-4.64%
CCOC(=O)C1CCCN(C(=O)C2CCN(c3nnc(-n4cccc4)s3)CC2)C1 (centres undefined)	6.02%
COC(=O)c1c(NC(=O)c2cccs2)sc2c1CCCC2	-11.6%
NC(=O)CSC1=Nc2ccccc2C2=NC(CCC(=O)NCc3ccc(F)cc3)C(=O)N12 (centres undefined)	-3.7%
COc1ccc(C(=O)NCCc2ccc(S(N)(=O)=O)cc2)cc1OC	-4.01%
CC(C)C(c1nnnn1C1CCCC1)N1CCN(c2ccccc2F)CC1 (centres undefined)	-10.2%
Cc1ccc(S(=O)(=O)N2C3C=CC(C3)C2C(=O)O)cc1 (centres undefined)	-0.599%
CCOC(=O)C1=C(C)NC(C)=C(C(=O)OCC)C1C1=COCCO1	1.59%
COCCNC(=O)CSc1nc2c(n1-c1ccccc1)CCCC2	-0.327%

SMILES	inhibition
CC1(C)CC(O)C(CCC(O)c2ccccc2)C(C)(C)N1 (centres undefined)	-23.8%
COc1ccc(-c2nnn(CC(=O)N(CCO)C(C(=O)NC3CCCC3)c3ccc(F)cc3)n2)cc1 (centres undefined)	-0.846%
O=C(OCC(=O)c1cccs1)C1=COCCO1	-13.5%
C=CCn1c(=N)n(CC(O)COc2ccc(OC)cc2)c2ccccc21 (centres undefined)	0.106%
O=C(N1CCOCC1)N(Cc1ccccc1)c1ccccn1	-13.1%
O=S(=O)(c1ccc2ccccc2c1)N1CCN(S(=O)(=O)N2CCOCC2)CC1	-4.37%
Cc1cc(C)cc(NC(=O)N2CCC(NC(=O)c3ccc(F)cc3)CC2)c1	5.11%
Fc1ccccc1CCNc1nnnn1-c1ccccc1	0.973%
COc1ccc(N2CCN(C3CC(=O)N(c4ccc5c(c4)OCCO5)C3=O)CC2)cc1 (centres undefined)	5.32%
CC(C)C1Cc2c(sc3c2c(=O)n(-c2ccccc2)c2nncn32)CO1 (centres undefined)	-39.8%
O=c1cc(CSc2ccc(Cl)cc2)nc(N2CCOCC2)[nH]1	7.35%
COc1ccc(C)cc1NC(=O)c1[nH]c(C)c(C(C)=O)c1C	-7.67%
COc1ccc(NS(=O)(=O)c2ccc(NC(C)=O)cc2)cc1OC	-8.27%
COCCNC(=O)C(c1ccc(C)o1)N(Cc1cccs1)C(=O)c1snc(C(N)=O)c1N (centres undefined)	-5.11%
O=C(CC(NS(=O)(=O)c1ccc(Cl)cc1)c1ccco1)NC1CCCC1 (centres undefined)	-20.3%
Cc1cc(=O)oc(C)c1C(=O)NC1CC(C)(C)NC(C)(C)C1	-30.7%
O=S(=O)(c1cccc(-c2nnc(SC(F)F)n2-c2ccccc2)c1)N1CCCCC1	10.3%
O=S(=O)(Nc1ccccc1N1CCOCC1)c1ccc(Cl)s1	-16%
O=C(c1ccc(S(=O)(=O)N2CCOCC2)cc1)N1CCN(c2ccccc2)CC1	1.6%
CCOC(=O)c1sc2nc(CSCC(=O)OCc3ccc(C(=O)OC)o3)[nH]c(=O)c2c1C	-1.69%
Cc1cc(C(F)(F)F)nn1-c1nc(-c2ccco2)cc(C(F)(F)F)n1	-12.3%
